Consider 22 molecules from PubChem BioAssay (EPA / NIEHS).

Activity calls are given as the source filed them. Rule for the calls: active = hit-call score of the fitted dose curve at least 0.9, where 1 is the maximum; inactive = score below 0.9.

As usually defined, the AC50 is the concentration at which the activity in the assay is half-maximal.

Conditions in all cases: mRNA level, 48 h; actives raise or lower the signal
Read-out in assay [1]: JUN Transcription Factor, JUN (gene 3725)
Put plainly: LTEA_HepaRG_JUN: Life Technologies and Expression Analysis (LTEA) Assay for JUN Transcription Factor using HepaRG (AID 2283513). Put shortly:
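Cells plated 48 h, medium switched to serum-free induction medium, then dosed 48 h (100 uM top, half-log dilutions, 0.5% DMSO). RNA isolated; JUN measured by qRT-PCR against three housekeeping genes; gain or loss fitted relative to DMSO.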

Read-out in assay [2]: Lipase C (LIPC), LIPC (gene 3990)
Description: LTEA_HepaRG_LIPC: Life Technologies and Expression Analysis (LTEA) Assay for Lipase C (LIPC) using HepaRG (AID 2283514). The gist of the method: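 HepaRG cells, 48 h after plating, treated in duplicate for 48 h in serum-free induction medium over 8 half-log concentrations from 100 uM, 0.5% DMSO. LIPC mRNA by TaqMan qRT-PCR normalized to ACTB/GAPDH/POLR2A; bidirectional fit versus DMSO.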

Read-out in assay [3]: Lipoprotein lipase (LPL), LPL (gene 4023)
Description: LTEA_HepaRG_LPL: Life Technologies and Expression Analysis (LTEA) Assay for Lipoprotein lipase (LPL) using HepaRG (AID 2283515). Put shortly:
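Differentiated HepaRG cells, plated 48 h, then exposed 48 h in serum-free induction medium to 8 concentrations (top 100 uM, half-log steps) in 0.5% DMSO, duplicate. LPL mRNA measured by qRT-PCR, normalized to ACTB, GAPDH and POLR2A.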

Read-out in assay [4]: MicroRNA 122 (MIR122), gene 406906
Put plainly: LTEA_HepaRG_MIR122: Life Technologies and Expression Analysis (LTEA) Assay for MicroRNA 122 (MIR122) using HepaRG (AID 2283516). Note: the transcript read is the microRNA miR-122. The gist of the method:
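HepaRG plated 48 h, switched to serum-free induction medium, then treated in duplicate for 48 h (100 uM top, half-log steps, 0.5% DMSO vehicle). RNA isolated, qRT-PCR performed, concentration-response fitted both directions relative to DMSO.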

Read-out in assay [5]: matrix metalloproteinase-10 (MMP10), MMP10 (gene 4319)
Description: LTEA_HepaRG_MMP10: Life Technologies and Expression Analysis (LTEA) Assay for matrix metalloproteinase-10 (MMP10) using HepaRG (AID 2283517). The gist of the method:
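Differentiated HepaRG cells in serum-free induction medium exposed 48 h in duplicate to 8-point half-log series up to 100 uM in 0.5% DMSO. mRNA quantified by qRT-PCR, normalised to ACTB, GAPDH, POLR2A; bidirectional fit versus DMSO.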

Read-out in another assay: MYC, MYC (gene 4609)
Put plainly: LTEA_HepaRG_MYC: Life Technologies and Expression Analysis (LTEA) Assay for MYC using HepaRG (AID 2283518). The gist of the method: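 HepaRG, ~100,000 cells/well, collagen I; 48 h plating; serum-free induction medium; 48 h dosing, duplicate, 100 uM top, half-log, 0.5% DMSO; total RNA → qRT-PCR MYC; gain/loss fit vs DMSO.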

Read-out in assay [6]: matrix metalloproteinase-3 (MMP3), MMP3 (gene 4314)
Put plainly: LTEA_HepaRG_MMP3: Life Technologies and Expression Analysis (LTEA) Assay for matrix metalloproteinase-3 (MMP3) using HepaRG (AID 2283519). Put shortly:
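HepaRG cells (~100,000/well) in serum-free induction medium were dosed in duplicate for 48 h with an 8-point half-log series from 100 uM, 0.5% DMSO. MMP3 mRNA was quantified by Fluidigm TaqMan qRT-PCR, normalized to three housekeeping genes.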

Read-out in assay [7]: Paternally Expressed 10 (PEG10), PEG10 (gene 23089)
Put plainly: LTEA_HepaRG_PEG10: Life Technologies and Expression Analysis (LTEA) Assay for Paternally Expressed 10 (PEG10) using HepaRG (AID 2283520). The gist of the method:
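HepaRG, 48 h post-plating → serum-free induction medium → 48 h chemical exposure (duplicate, 8-pt, max 100 uM, half-log, 0.5% DMSO) → lysis in RLT → TaqMan qRT-PCR for PEG10, ACTB/GAPDH/POLR2A normalisation.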

Read-out in assay [8]: Protein phosphatase 2A (PPP2R4), PTPA (gene 5524)
Put plainly: LTEA_HepaRG_PPP2R4: Life Technologies and Expression Analysis (LTEA) Assay for Protein phosphatase 2A (PPP2R4) using HepaRG (AID 2283522). The gist of the method: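 Readout is PPP2R4 transcript level by microfluidic qRT-PCR after 48 h chemical treatment of human HepaRG liver cells. Concentrations spanned 100 uM downward in half-log steps; gain or loss of signal was fitted relative to DMSO.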

Consider `CCC(C)(C)C(=O)O[C@H]1C[C@@H](C)C=C2C=C[C@H](C)[C@H](CC[C@@H]3C[C@@H](O)CC(=O)O3)[C@H]21`, for which the outcome in assay [1] was “inactive”; in assay [2], “inactive”; in assay [3], “inactive”; in [4] it was “inactive”; in assay [5], “inactive”; with MYC, MYC (gene 4609), “inactive”. Also, the call in [6], in [7] and in [8] was inactive.
`O=C(O)CC(O)C(=O)O` (stereo not drawn): the outcome in [1] was “inactive”; in assay [2], “inactive”; in [3], “inactive”; in [4] it was “inactive”; in assay [5], “inactive”; with MYC, MYC (gene 4609) it was “inactive”. Moreover, the call in [6], in assay [7] and in assay [8] was inactive.
For `Cc1ccc(O)cc1`, the outcome in [1] is “inactive”; in [2], “inactive”; in assay [3], “inactive”; in assay [4], “inactive”; in [5], “inactive”; with MYC, MYC (gene 4609), “inactive”. Moreover, the call in assay [6], in assay [7] and in assay [8] was inactive.
Consider `Cn1c(=O)c2c(ncn2C)n(C)c1=O`, for which the outcome in [1] is “inactive”; in [2] it was “inactive”; in assay [3], “inactive”; in [4] it was “inactive”; in assay [5] it was “inactive”; with MYC, MYC (gene 4609), “inactive”. Moreover, the outcome in assay [6], in assay [7] and in [8] was inactive.
`O=C(CCCCCCCCc1cccnc1)N1CCC(C=C(c2ccccc2)c2ccccc2)CC1`: the AC50 in assay [1] is 28.5 µM (active); in assay [2], 22.4 µM (active); in [3] it was 12.8 µM (active); in [4], 26.5 µM (active); in [5], 31.8 µM (active); with MYC, MYC (gene 4609), 27.4 µM (active). Moreover, the AC50 in [6] was 86.8 µM (active); in assay [7], 50 µM (active); in [8] it was 11.7 µM (active).
As for `NC(=O)NO`, the outcome in assay [1] is “inactive”; in assay [2] it was “inactive”; in assay [3] it was “inactive”; in assay [4], “inactive”; in assay [5] it was “inactive”; with MYC, MYC (gene 4609), “inactive”. The molecule was called inactive in assay [6], in [7] and in assay [8].
On to `CN(C)c1ccc(N=NS(=O)(=O)O)cc1`, for which the outcome is “inactive” in assay [1]; “inactive” in assay [2]; “inactive” in [3]; “inactive” in [4]; “inactive” in assay [5]; “inactive” in the assay with MYC, MYC (gene 4609). Besides, the molecule was called inactive in assay [6], in assay [7] and in assay [8].
With `CC1=CC(=O)CC(C)(C)C1`, the outcome in assay [1] is “inactive”; in assay [2], “inactive”; in [3], “inactive”; in assay [4], “inactive”; in assay [5], “inactive”; with MYC, MYC (gene 4609) it was “inactive”. In addition, the result in [6], in assay [7] and in assay [8] was inactive.
With `Cc1c(-c2cccnc2)c2ccccc2n1CCCCC(=O)O`, the outcome was “inactive” in assay [1]; “inactive” in [2]; “inactive” in assay [3]; “inactive” in assay [4]; “inactive” in [5]; “inactive” with MYC, MYC (gene 4609). The call in [6], in assay [7] and in assay [8] was inactive.
Regarding `CC(C)=CCCC(C)=CC=O`, the outcome in [1] was “inactive”; in [2], “inactive”; in assay [3], “inactive”; in assay [4] it was “inactive”; in assay [5], “inactive”; in the assay with MYC, MYC (gene 4609), “inactive”. The molecule was called inactive in [6], in assay [7] and in [8].
On to `CCCC(=O)OCC`, for which the outcome is “inactive” in [1]; “inactive” in assay [2]; “inactive” in [3]; “inactive” in assay [4]; “inactive” in assay [5]; “inactive” in the assay with MYC, MYC (gene 4609). Moreover, the outcome in [6], in assay [7] and in [8] was inactive.
With `CC(=O)OCCC(C)C`, the outcome is “inactive” in assay [1]; “inactive” in assay [2]; “inactive” in [3]; “inactive” in assay [4]; “inactive” in assay [5]; “inactive” in the assay with MYC, MYC (gene 4609). In addition, the molecule was classed as inactive in assay [6], in assay [7] and in assay [8].
On to `O=P(OC(CCl)CCl)(OC(CCl)CCl)OC(CCl)CCl`, for which the molecule was called inactive in assay [1] and in assay [5]. The AC50 in [2] was 65.3 µM (active); in assay [3], 91.3 µM (active); in assay [4], 59.6 µM (active); with MYC, MYC (gene 4609) it was 82.9 µM (active); in assay [6], 23.3 µM (active); in assay [7] it was 12.7 µM (active). Moreover, the AC50 in assay [8] is 85.3 µM (active).
For `O=C1OC(=O)C2C3C=CC(C3)C12` (stereo not drawn), the outcome is “inactive” in assay [1]; “inactive” in [2]; “inactive” in [3]; “inactive” in [4]; “inactive” in assay [5]; “inactive” with MYC, MYC (gene 4609). Also, the molecule was called inactive in assay [6], in assay [7] and in [8].
On to `CCN(C(=O)c1cc(C)cc(OC[C@H](C)Nc2ccncc2)c1)C(C)C`, for which the outcome in assay [1] was “inactive”; in the assay with MYC, MYC (gene 4609) it was “inactive”; in assay [6] it was “inactive”; in assay [7], “inactive”; in [8], “inactive”. Moreover, the AC50 in [2], in [3], in assay [4] and in [5] was 33.8 µM (active) throughout.
For the molecule `C[C@](N)(Cc1ccc(O)c(O)c1)C(=O)O`, the outcome in [1] was “inactive”; in assay [2], “inactive”; in assay [3] it was “inactive”; in assay [4] it was “inactive”; in assay [5] it was “inactive”; with MYC, MYC (gene 4609), “inactive”. Moreover, the result in assay [6], in [7] and in [8] was inactive.
Consider `CC(C)c1cccc(C(C)C)c1N1C(=O)c2ccc(O)cc2C1=O`, for which the molecule was classed as inactive in assay [1] and in assay [8]. The AC50 in assay [2] was 82.8 µM (active); in assay [3] it was 83.4 µM (active); in [4], 93.6 µM (active); in assay [5], 89.9 µM (active); with MYC, MYC (gene 4609) it was 50 µM (active); in assay [6], 93.4 µM (active). In assay [7], the AC50 was 76.8 µM (active).
Regarding `CCc1cc(SCc2sc(-c3ccc(C(F)(F)F)cc3)nc2CN2CCN(c3ccc(OC)cc3)CC2)ccc1OCC(=O)O`, the AC50 is 88.8 µM (active) in assay [1]; 7.95 µM (active) in [2]; 27.9 µM (active) in assay [3]; 93.4 µM (active) in assay [4]; 7.31 µM (active) in assay [5]; 7.43 µM (active) with MYC, MYC (gene 4609). The AC50 in [7] is 93.6 µM (active); in assay [8] it was 22.4 µM (active). Further, the outcome in [6] was inactive.
For the molecule `CC(C)(O)c1coc(S(=O)(=O)NC(=O)Nc2c3c(cc4c2CCC4)CCC3)c1`, the outcome is “inactive” in assay [1]; “inactive” in assay [2]; “inactive” in assay [3]; “inactive” in assay [4]; “inactive” in assay [5]; “inactive” with MYC, MYC (gene 4609). Besides, the result in assay [6] and in assay [8] was inactive. In addition, the AC50 in assay [7] was 50 µM (active).
For the molecule `CC(O)CN(CCN(CC(C)O)CC(C)O)CC(C)O` (stereo not drawn), the outcome was “inactive” in assay [1]; “inactive” in assay [2]; “inactive” in [3]; “inactive” in assay [4]; “inactive” in assay [5]; “inactive” with MYC, MYC (gene 4609). The outcome in assay [6] and in [7] was inactive. Also, the AC50 in assay [8] was 12.5 µM (active).
For `COC(=O)c1ccccc1O`, the outcome in [1] is “inactive”; in [2] it was “inactive”; in assay [3], “inactive”; in assay [4] it was “inactive”; in assay [5], “inactive”; in the assay with MYC, MYC (gene 4609), “inactive”. In addition, the molecule was classed as inactive in assay [6], in assay [7] and in [8].
For `CNCc1ccc(NC(=O)c2c[nH]c3c2C(=O)CCC3)cc1`, the outcome in [1] was “inactive”; in [2], “inactive”; in [3], “inactive”; in [4], “inactive”; in assay [5], “inactive”; with MYC, MYC (gene 4609) it was “inactive”. Further, the molecule was called inactive in assay [6], in assay [7] and in [8].
